Source: PubChem BioAssay
Granule exo inh – LAMP-1 surface exposure blockers, TALL-104 cells – cell-based, flow cytometry, MLPCN library, primary screen; TALL-104 LAMP-1 surface exposure; cells stimulated with thapsigargin and PMA; inhibition, % at 10 µM; 360,000 compounds, 0.66% hits; AID 651702, 2012;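 active = inhibition above about 55%, limit read from the data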
PP1 counter – PP1-alpha phosphatase inhibitors, primary screen, counter-screen for PP5 inhibitor project, biochemical, fluorescence, OMFP substrate, single point. 320,000 compounds, 0.9% hits. Serine/threonine-protein phosphatase PP1-alpha catalytic subunit (Homo sapiens), P62136. AID 2235, 2010. purified PP1alpha. inhibition, % at 6.7 µM;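 active = inhibition above the mean inhibition of all tested compounds plus 3 SD, computed separately for each screening campaign, cut at about 15% in these data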
Target sequence (P62136 whole entry, looked up): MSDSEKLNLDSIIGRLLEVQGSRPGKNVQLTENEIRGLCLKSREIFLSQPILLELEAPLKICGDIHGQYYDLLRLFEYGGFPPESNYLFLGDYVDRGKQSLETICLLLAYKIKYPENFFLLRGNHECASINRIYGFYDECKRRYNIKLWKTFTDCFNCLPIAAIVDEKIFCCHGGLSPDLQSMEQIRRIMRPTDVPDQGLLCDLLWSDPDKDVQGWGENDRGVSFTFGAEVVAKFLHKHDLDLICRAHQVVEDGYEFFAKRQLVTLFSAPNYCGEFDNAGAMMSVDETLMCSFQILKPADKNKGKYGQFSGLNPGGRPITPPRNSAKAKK
PP5 primary – PP5 phosphatase inhibitors, primary screen, biochemical, fluorescence | Serine/threonine-protein phosphatase 5 (Homo sapiens), P53041 | purified PP5c, OMFP substrate fluorescence | inhibition, % at 6.7 µM | 320,000 compounds, 0.18% hits | AID 1987, 2009;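 active = inhibition above the campaign's mean inhibition across all tested compounds plus 3 SD, cut at about 9.5% in these data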;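 also: 0% = DMSO only and 100% = 100 µM cantharidin control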
IDE act – human IDE activators in live cells, primary screen, fluorescence polarization, HEK cells, FAbeta-B substrate; 340,000 compounds, 0.073% hits; AID 493087, 2011; FAbeta-B cleavage; 0% vehicle, 100% cell-free pure enzyme wells; Insulin-degrading enzyme (Homo sapiens), P14735; activation, % at 5.96 µM;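 active = activation above the mean of all tested compounds plus 3 SD, set per screening campaign, cut at about 17% in these data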
IDE inh – human IDE inhibitors in live cells, primary screen, fluorescence polarization, HEK cells, FAbetaB substrate | FAbetaB cleavage | Insulin-degrading enzyme (Homo sapiens), P14735 | inhibition, % at 5.59 µM | 320,000 compounds, 0.41% hits | AID 434962, 2010;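 active = percent inhibition above the average of all tested compounds plus 3 SD, set per screening campaign, cut at about 16% in these data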;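 also: IDE supplied by intact live HEK cells; FP after avidin binding of uncleaved biotin substrate so inhibition keeps polarization high; 0% = DMSO wells and 100% = 60 µM reference IDE inhibitor Ii1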
SKKanGAS inh – S. pyogenes SKKanGAS growth inhibitors in kanamycin, primary screen, streptokinase expression inhibitor project, SKKanGAS strain, BacTiter-Glo luminescence. 6 h. inhibition, % at 7.5 µM. 300,000 compounds, 1.3% hits;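 active = mean replicate score, as percent of positive control median, at least 50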;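 also: strain carries kanamycin resistance gene driven by streptokinase promoter and grows in 40 µg/ml kanamycin; loss of luminescence reflects streptokinase promoter inhibition or plain growth inhibition; 0% = median of DMSO wells and 100% = positive control at its reference dose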
PP1 confirm – PP1 phosphatase inhibitors, confirmation, biochemical, fluorescence, OMFP substrate, triplicate | shares compounds with PP1 counter | purified PP1alpha | inhibition, % at 6.7 µM | 1,900 compounds, 52% hits | AID 2358, 2010;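 active = mean PP1 inhibition above a set limit taken from the earlier primary screen, cut at about 15% in these data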
PP5 counter – PP5 phosphatase inhibition by PP1 hits, confirmation, counter-screen for PP1 inhibitor project, biochemical, fluorescence, triplicate; shares compounds with PP1 counter; purified PP5c, OMFP fluorescence; inhibition, % at 6.7 µM; 1,900 compounds, 4% hits; AID 2360, 2010;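 active = mean PP5 inhibition over triplicate wells above about 9.5% taken from the earlier PP1 screen, limit read from the data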
The depositor's hits bear a star; nt = no result given. In the library only some 2.8% were active in any assay of this set; here they are far more common.

SMILES	Granule exo inh	PP1 counter	PP5 primary	IDE act	IDE inh	SKKanGAS inh	PP1 confirm	PP5 counter
C[C@@H]1CN([C@@H](C)CO)C(=O)CCCn2nncc2CO[C@H]1CN(C)S(=O)(=O)c1cccs1	-7	nt	nt	nt	nt	nt	nt	nt
SC(COCc1ccccc1)CN1CCN(Cc2ccc3c(c2)OCO3)CC1 (stereo not given)	13	25*	0	-1	3	-2	2	-4
Cc1ccc(NC(=O)CSc2nc(O)cc(=O)n2-c2ccc(C)cc2)cc1	1	25*	0	1	5	77*	1	-1
O=S(=O)(Nc1ccc(-n2cccc2)cc1)c1ccc(F)cc1	-1	-4	1	-3	1	-3	nt	nt
O=C(/C=C/c1cccs1)NC(=S)Nc1ccccc1	-11	-2	3	4	0	5	nt	nt
O=C(Nc1cccnc1)c1ccc(Cl)c(S(=O)(=O)N2CCCC2)c1	-4	38*	2	3	-3	-5	-4	-8
O=c1cc(O)nc(SCc2ccccc2)n1-c1ccc(Cl)cc1	-3	21*	1	-1	5	45	4	-2
Cc1ccc(/C(O)=C2/C(=O)C(=O)N(c3ccccn3)C2c2cccc([N+](=O)[O-])c2)cc1 (stereo not given)	4	18*	0	2	-4	23	9	-5
Oc1ccc(/C=N/Nc2cc(N3CCOCC3)nc(N3CCOCC3)n2)cc1O	9	0	3	2	4	0	nt	nt
Cc1nnc(NC(=O)c2cc(-c3ccco3)nc3ccccc23)s1	12	30*	-1	4	3	5	6	0
Cc1nnc(NC(=O)c2ccc(S(=O)(=O)N3CC(C)CC(C)C3)cc2)o1 (stereo not given)	-4	22*	1	-1	1	54*	8	0
CCc1ccccc1N(C)S(=O)(=O)c1ccc2[nH]cc(C(=O)O)c(=O)c2c1	-2	24*	2	3	-2	2	18*	-6
CCCCC1=CC2=CC(=O)C(C)(O)C(=O)C2=CO1 (stereo not given)	nt	19*	1	nt	2	0	11	-3
Cc1ccc(-n2c(O)c(/C=N/Nc3ccc(S(=O)(=O)N4CCOCC4)cc3[N+](=O)[O-])c3ccccc3c2=O)c(C)c1	0	18*	2	8	3	31	18*	5
CCCCN1CC(=O)N2[C@H](c3ccc(Cl)cc3)[C@@H]3C(=O)N(CC)C(=O)[C@@H]3[C@]2(Cc2ccccc2)C1=O	-3	3	0	4	1	3	nt	nt
CCCc1cc(-c2ccc3c(c2)COc2c4ccccc4nn2-3)on1	-1	18*	2	-8	4	1	19*	-1
CC(C)OC(=O)CC(=O)c1sc2nc3c(cc2c1N)CN(C)CC3	nt	23*	5	nt	-5	8	7	20*
COc1cccc(CN2CC(C(=O)NCCCn3cccn3)CCC2=O)c1 (stereo not given)	-8	-7	2	-3	10	-14	nt	nt
N#C/C(=N\Nc1cccc(Cl)c1)C(=O)c1ccccc1	1	7	3	3	-2	25	nt	nt
C#CCNC(=O)C[C@@H]1C[C@@]2(C(=O)OC)CC(C)(C)CC=C2N(CCCCCCCC)C1=O	-5	nt	nt	nt	nt	nt	nt	nt
COc1ccc(OC)c(C(=O)NC(CC(N)=O)c2ccc(N3CCC(Cc4ccccc4)CC3)c([N+](=O)[O-])c2)c1 (stereo not given)	1	2	7	-2	3	21	nt	nt
COc1ccc(F)cc1-c1cc(C(=O)NCc2cccc(C(F)(F)F)c2)[nH]n1	0	nt	nt	nt	nt	nt	nt	nt
CCOC(=O)N1CCN(S(=O)(=O)c2ccc(C(=O)Nc3nnc(CSC)o3)cc2)CC1	0	18*	-4	-1	4	6	6	1
COc1ccc(CCNc2oc(COc3ccccc3Cl)nc2C#N)cc1OC	2	-1	3	-3	6	-1	nt	nt
CSc1ccc(NC(=O)NN(c2ccccc2)C2CCS(=O)(=O)C2)cc1 (stereo not given)	-5	nt	nt	nt	nt	nt	nt	nt
SMILES	Granule exo inh	PP1 counter	PP5 primary	IDE act	IDE inh	SKKanGAS inh	PP1 confirm	PP5 counter
Cc1cc(/C=N/n2cnnc2)c(C)n1-c1ccc(OCc2ccc(F)cc2)cc1	2	19*	2	-2	-5	26	10	1
O=C1N[C@@H](Cc2ccccc2)C(=O)N2[C@H]1C[C@]1([C@]34C[C@H]5C(=O)N[C@@H](Cc6ccccc6)C(=O)N5[C@H]3N(S(=O)(=O)c3ccccc3)c3ccccc34)c3ccccc3N(S(=O)(=O)c3ccccc3)[C@H]21	1	30*	1	2	5	-1	23*	-4
Cc1cccc(N2CSC3=C(C#N)C(c4ccc(C)o4)CC(=O)N3C2)c1 (stereo not given)	nt	20*	5	nt	0	7	16*	3
COc1ccc(NC(=O)c2c(C)cc(=O)oc2C)c(OC)c1	5	36*	-1	-2	0	-4	-7	-5
CC1(O)C(=O)C=C2C=C(c3ccsc3)OC=C2C1=O (stereo not given)	nt	18*	0	nt	2	4	7	0
CCN(CC)CCNC(=O)CCc1c(C)nc2c(c(C)nn2-c2ccc(C)c(C)c2)c1C	41	nt	nt	4	nt	2	nt	nt
O=S(=O)(Nc1nc2ccccc2nc1Nc1cccc(S(=O)(=O)N2CCCCC2)c1)c1ccccc1	12	25*	9.8*	0	3	64*	20*	4
COC(=O)/C=C1\SC(=NC(=O)c2ccc(-c3ccccc3)cc2)NC1=O	-2	nt	nt	0	2	nt	nt	nt
COc1ccc2[nH]c(O)c(N=NC(=O)Cc3cccs3)c2c1	-2	7	1	7	-1	2	nt	nt
O=S(=O)(c1cccs1)n1cccn1	1	-4	3	3	3	-3	nt	nt
COc1ccc(CNC(=O)c2ccc(CNc3c(NC4CCCCC4)c(=O)c3=O)cc2)cc1	-6	25*	2	7	0	8	14	-4
Cc1ccccc1OCC(=O)Nc1ccc2c(c1)C(=O)N(CCC(=O)O)C2=O	0	-2	-1	2	2	3	nt	nt
NS(=O)(=O)c1cccc(NC(=O)CSc2nc3nc(-c4cccs4)cc(C(F)(F)F)c3c(=O)[nH]2)c1	-1	27*	4	-1	6	38	21*	2
